High-throughput results from PubChem BioAssay.
TDP1 cell noCPT: qHTS for Inhibitors of human tyrosyl-DNA phosphodiesterase 1 (TDP1): qHTS in cells in absence of CPT | AID 686978, 2013 | Potency, µM (series often up to 46.2 µM), inactives show at the top dose activity change, negative = growth inhibition, usual class: inhibitors | DT40 Tdp1-/- hTDP1 cells, no CPT, ATP luminescence, 48 h | 420,000 compounds, 15% hits; further: potency means the concentration at half of the fitted maximal effect; nearly all actives have a fitted effect of over 55% in size
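Seeded 400 DT40-hTDP1 cells/well (vehicle DMSO, no 20 nM CPT); pinned compounds; ≥48 hr at 37 °C; CellTiter-Glo luminescence as viability measure.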
IL1B secr inh: qHTS for Inhibitors of Inflammasome Signaling: IL-1-beta AlphaLISA Primary Screen. activity change, % at 57.5 µM. 360,000 compounds, 4.7% hits. AID 743279, 2014. THP-1 LPS/ATP IL-1B secretion, AlphaLISA, 16 h; hits give low values; in the data active means activity change below about -50%; inconclusive means mostly about -30% to -49%
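THP-1 cells pretreated 1 hr with compounds (up to 57.5 uM final), then stimulated with LPS (250 ng/mL final) plus ATP (1.25 mM final); secreted IL-1B measured by AlphaLISA after 16 hr, decreased signal indicating inhibition.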
HT1080NT lethal: qHTS for induction of synthetic lethality in tumor cells producing 2HG: qHTS for the HT-1080-NT fibrosarcoma cell line. HT-1080-NT fibrosarcoma viability, CellTiter-Glo ATP luminescence, 48 h. Potency, µM (series often up to 46.1 µM), without a hit: at the highest dose activity, negative = less viability, usual class: cytotoxic. 360,000 compounds, 1.6% hits. AID 686970, 2013;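 further: NT is the 2HG producing partner of a matched IDH1 knockdown line; potency means the concentration at half of the fitted maximal effect; 0% = DMSO-treated cells and -100% = media-only wells without cells; nearly all actives have a fitted effect of over 55% in size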
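Toxicity toward the 2HG-producing NT line was scored as %Activity, normalised to DMSO and no-cell wells, from CellTiter-Glo luminescence after 48 hours' treatment.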
HT1080 IDH1KD tx: qHTS for induction of synthetic lethality in tumor cells producing 2HG: qHTS for the HT-1080-IDH1KD cell line; HT-1080 IDH1 knockdown viability, ATP luminescence, 48 h; Potency, µM (titrated, usually from 46.1 µM), inactives show at the top dose activity, negative = toxicity, usual class: cytotoxic; 360,000 compounds, 2% hits; AID 686971, 2013;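 further: potency means the concentration at half of the fitted maximal effect; 0% = DMSO wells and -100% = cell-free medium wells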
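After a 2 h attachment period, IDH1KD HT-1080 cells took pin-transferred compound for 48 h at 37 °C; ATP-based luminescence after 10 min room-temperature reagent incubation reported viability.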
TDP1 cell CPT: qHTS for Inhibitors of human tyrosyl-DNA phosphodiesterase 1 (TDP1): qHTS in cells in presence of CPT. chicken DT40 Tdp1-/-;hTDP1 cells + 20 nM CPT, ATP luminescence, 48 h. Potency, µM (titrated, usually from 46.2 µM), inactives show at the top dose activity change, negative = growth inhibition, usual class: inhibitors. 420,000 compounds, 12% hits. AID 686979, 2013; further: potency means the concentration at half of the fitted maximal effect; nearly all actives have a fitted effect of over 55% in size
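Chicken DT40 Tdp1-/- cells stably complemented with human TDP1 were seeded at 400 cells/well in medium containing 20 nM camptothecin, exposed to pin-transferred compounds, and grown at 37 °C for at least 48 hr. Viability was read as ATP luminescence.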
* = called active by the depositor; [ ] = remark or other dose. An excerpt weighted towards active compounds, which were near 19% of everything screened. Unless noted, the call rests on the fitted dose curve; in most records, active means well fitted curve in the direction sought with a large enough effect; inconclusive means small, poorly fitted or top-dose-only effect, or another doubt; inactive means no such curve, though single readings can be large; an effect the other way counts as inactive or inconclusive. Unless noted, on the % scale 0 is the no-effect control and ±100 the full control effect.

What do the screens show for `Cc1nc(N2CCC(C(N)=O)CC2)c2nnn(Cc3ccccc3)c2n1`?
TDP1 cell noCPT: -10%; IL1B secr inh: 16; HT1080NT lethal: 3%; HT1080 IDH1KD tx: -1%; TDP1 cell CPT: -10%

Results for Cc1ccc(-n2nc(C)c3c(-c4cccs4)c(C#N)c(N)nc32)cc1 ?
TDP1 cell noCPT: 23µM*; IL1B secr inh: 25; HT1080NT lethal: -15%; HT1080 IDH1KD tx: -7%; TDP1 cell CPT: inconclusive

What do the screens show for `CC(=O)Nc1ccc(OS(=O)(=O)c2ccc([N+](=O)[O-])cc2)cc1`?
TDP1 cell noCPT: 16µM*; IL1B secr inh: 4; HT1080NT lethal: -12%; HT1080 IDH1KD tx: -15%; TDP1 cell CPT: 18µM*

How did CNC(=S)N/N=C/c1cccc(OCc2ccccc2F)c1 do in these assays?
TDP1 cell noCPT: 23µM*; IL1B secr inh: -6; HT1080NT lethal: inconclusive; HT1080 IDH1KD tx: -15%; TDP1 cell CPT: inconclusive

Results for O=C(NCC1CCCO1)c1ccc(CS(=O)(=O)Cc2ccc(F)cc2)o1 (configuration not stated) ?
TDP1 cell noCPT: -12%; IL1B secr inh: -2; HT1080NT lethal: 3%; HT1080 IDH1KD tx: 1%; TDP1 cell CPT: -7%

What do the screens show for `COCCn1c(SCC(=O)Nc2ccccc2OC)nc2c(oc3ccccc32)c1=O`?
TDP1 cell noCPT: inconclusive; IL1B secr inh: -22; HT1080NT lethal: 0%; HT1080 IDH1KD tx: -16%; TDP1 cell CPT: inconclusive

How did O=C(N/N=C/c1cccc(O)c1)c1cc(-c2ccc3c(c2)OCO3)n[nH]1 do in these assays?
TDP1 cell noCPT: 21µM*; IL1B secr inh: -11; HT1080NT lethal: inconclusive; HT1080 IDH1KD tx: inconclusive; TDP1 cell CPT: 21µM*

Results for Cc1cccc(NC(=O)N2CC=C(c3c[nH]c4ccccc34)CC2)c1C ?
TDP1 cell noCPT: 23µM*; TDP1 cell CPT: 16µM*

Results for Oc1ccccc1CNCC12CC3CC(CC(C3)C1)C2 ?
TDP1 cell noCPT: inconclusive; IL1B secr inh: -87*; HT1080NT lethal: inconclusive; HT1080 IDH1KD tx: -26%; TDP1 cell CPT: inconclusive

Results for CCCc1cc(=O)oc2cc(C)cc(OCC(=O)NCc3ccccn3)c12 ?
TDP1 cell noCPT: -18%; IL1B secr inh: 14; HT1080NT lethal: 0%; HT1080 IDH1KD tx: -6%; TDP1 cell CPT: 18µM*

What do the screens show for `CC1=Nc2cc(C(=O)NCCCOC(C)C)ccc2Sc2ccc(C)cc21`?
TDP1 cell noCPT: 4.6µM*; IL1B secr inh: 43; HT1080NT lethal: 0.73µM*; HT1080 IDH1KD tx: 1µM*; TDP1 cell CPT: 5.2µM*

What do the screens show for `CC(=O)N[C@@H](CC(=O)O)C(=O)O`?
TDP1 cell noCPT: 2%; IL1B secr inh: -107*; HT1080NT lethal: -14%; HT1080 IDH1KD tx: -21%; TDP1 cell CPT: -6%

How did Cc1csc(NC(=O)CCC(=O)N(CC(=O)NC2CCCC2)Cc2ccccc2)n1 do in these assays?
TDP1 cell noCPT: -21%; IL1B secr inh: -8; HT1080NT lethal: -1%; HT1080 IDH1KD tx: 0%; TDP1 cell CPT: -18%

How did Cc1cc(C)n(-c2cc(N3CCN(C(=O)c4cccc(Br)c4)CC3)ccc2[N+](=O)[O-])n1 do in these assays?
TDP1 cell noCPT: 21µM*; IL1B secr inh: inconclusive; HT1080NT lethal: -3%; HT1080 IDH1KD tx: -14%; TDP1 cell CPT: inconclusive

How did CC(C)c1nc(SCC(=O)Nc2ccc(N(C)C)cc2)c2ccccc2n1 do in these assays?
TDP1 cell noCPT: inconclusive; IL1B secr inh: -22; HT1080NT lethal: -29%; HT1080 IDH1KD tx: inconclusive; TDP1 cell CPT: 23µM*

What do the screens show for `CCCN1CCN(c2ncc3c(n2)CCN(Cc2ccc(OC)c(OC)c2OC)C3)CC1`?
TDP1 cell noCPT: 18µM*; TDP1 cell CPT: inconclusive

How did CCOC(=O)/C(N=Nc1c(C)n(C)n(-c2ccccc2)c1=O)=C(/O)c1ccccc1 do in these assays?
TDP1 cell noCPT: -4%; IL1B secr inh: -10; HT1080NT lethal: 4%; HT1080 IDH1KD tx: 0%; TDP1 cell CPT: 2%

How did OCC[C@@H]1C[C@H](O)[C@@H](O)[C@@]2(OCCc3ccccc32)O1 do in these assays?
TDP1 cell noCPT: -16%; IL1B secr inh: -21; HT1080NT lethal: inconclusive; HT1080 IDH1KD tx: -5%; TDP1 cell CPT: -30%

How did COc1ccc(N2Cc3cccc(C(=O)Nc4ccc(C)cc4)c3C2=O)cc1 do in these assays?
TDP1 cell noCPT: -19%; TDP1 cell CPT: inconclusive

Results for CCCCCC(O)(c1ccccc1)C(CN1CCOCC1)c1ccccc1 (configuration not stated) ?
TDP1 cell noCPT: inconclusive; IL1B secr inh: -10; HT1080NT lethal: 4%; HT1080 IDH1KD tx: 9%; TDP1 cell CPT: inconclusive

How did CCCCCCC1CC(=CN(C)C)C(=O)O1 (configuration not stated) do in these assays?
TDP1 cell noCPT: 16µM*; IL1B secr inh: 9; HT1080NT lethal: inconclusive; HT1080 IDH1KD tx: -30%; TDP1 cell CPT: inconclusive

What do the screens show for `COc1cc(C)c(CN2CCC(Oc3ccc(C(=O)N4CCCC4)cc3)CC2)cc1C`?
TDP1 cell noCPT: inconclusive; IL1B secr inh: -12; HT1080NT lethal: -20%; HT1080 IDH1KD tx: -12%; TDP1 cell CPT: inconclusive

Results for Cc1cccc(-c2nc3c(c(=O)c4ccccc4n3C)c(=O)n2-c2ccccc2)c1 ?
TDP1 cell noCPT: -22%; IL1B secr inh: 72; HT1080NT lethal: 0%; HT1080 IDH1KD tx: 20%; TDP1 cell CPT: -12%

What do the screens show for `CC(C)CCNC1c2ccccc2C(=O)N1Cc1ccccc1` (configuration not stated)?
TDP1 cell noCPT: 23µM*; IL1B secr inh: 2; HT1080NT lethal: 5%; HT1080 IDH1KD tx: 1%; TDP1 cell CPT: -24%

Results for COc1ccc(CCNC(=O)c2c(O)nc3c(C)cccn3c2=O)cc1 ?
TDP1 cell noCPT: inconclusive; TDP1 cell CPT: 16µM*

How did Clc1c2c(nc3ccccc13)CCC2 do in these assays?
TDP1 cell noCPT: 2%; IL1B secr inh: -10; HT1080NT lethal: 5%; HT1080 IDH1KD tx: 1%; TDP1 cell CPT: -23%

How did COc1cc2c(cc1OC)C(COc1ccccc1OC)N(C(=O)COc1ccc(Cl)cc1)CC2 (configuration not stated) do in these assays?
TDP1 cell noCPT: 23µM*; TDP1 cell CPT: 18µM*
